Here are results for 34 molecules from PubChem BioAssay (Tox21).

Inconclusive results are not listed. Unmarked numbers belong to inactive results. Active and inactive are the calls of the source. Calls follow the shape of the full dose curve.
% is scaled to controls: 0 for no effect and ±100 for the full control effect.

This experiment has as its system thyroid hormone receptor (rat, GH3 cells). Kind of experiment: qHTS assay to identify small molecule agonists of the thyroid receptor (TR) signaling pathway (AID 743066). The conditions noted are these: GH3.TRE-Luc cells, TR agonist luciferase, 24 h; series mostly up to 83.9 µM; activation: at the top concentration.
Take `C=N[C@@H](C(=O)N[C@@H]1C(=O)N2[C@@H]1SC(C)(C)[C@@H]2C(=O)O)c1ccccc1`: the “activation” value is 1.13%.
Same read-out and setting: under `O=C(O)/C=C/C(=O)Nc1ccc(S(=O)(=O)Nc2nccs2)cc1` stands 1.57%.
For the molecule `O=c1[nH]c(=O)n([C@H]2C[C@H](O)[C@@H](CO)O2)cc1/C=C/Br`, the “activation” value is 0.496%.
For `C[C@H](O)CN(C)C`, the “activation” value is 1.34%.
Regarding `CC(C)C[C@H](NC(=O)[C@@H](COC(C)(C)C)NC(=O)[C@H](Cc1ccc(O)cc1)NC(=O)[C@H](CO)NC(=O)[C@H](Cc1c[nH]c2ccccc12)NC(=O)[C@H](Cc1cnc[nH]1)NC(=O)[C@@H]1CCC(=O)N1)C(=O)N[C@@H](CCCN=C(N)N)C(=O)N1CCC[C@H]1C(=O)NNC(N)=O`, the Potency entry was “inactive”.
Consider `NC[C@H]1O[C@H](O[C@H]2[C@H](O)[C@@H](O[C@H]3O[C@H](CO)[C@@H](O)[C@H](N)[C@H]3O)[C@H](N)C[C@@H]2N)[C@H](N)C[C@@H]1O`, for which the “activation” value is 0.277% [at 39.4 µM].
The same measure, in the same setting: next, `FC(F)(F)COCC(F)(F)F`: 2.32%.
As for `NCC[C@H](O)C(=O)N[C@@H]1C[C@H](N)[C@@H](O[C@H]2O[C@H](CN)CC[C@H]2N)[C@H](O)[C@H]1O[C@H]1O[C@H](CO)[C@@H](O)[C@H](N)[C@H]1O`, the “activation” value is 1.19%.
On the same count and under the same terms, next, `CC(C)Cc1ccc([C@H](C)C(=O)O)cc1`: -1.31%; `O=P(O)(O)C(O)(Cn1ccnc1)P(=O)(O)O`: 1.48%.
In the case of `NCC(O)CC(=O)O` (centres undefined), the “activation” value was 0.313%.
The same measure, in the same setting: under `CNCC(=O)N[C@@H](CCCN=C(N)N)C(=O)N[C@H](C(=O)N[C@@H](Cc1ccc(O)cc1)C(=O)N[C@H](C(=O)N[C@@H](Cc1cnc[nH]1)C(=O)N1CCC[C@H]1C(=O)N[C@@H](C)C(=O)O)C(C)C)C(C)C` stands 0.402%; under `CCC(NC(C)C)C(O)c1ccc(O)c(O)c1` (centres undefined), 0.481%.
As for `CCCOC(=O)c1ccc(O)cc1`, the Potency result is “inactive”.
As to `CC12CCC(C[N+](C)(CCC[N+](C)(C)C)C1)C2(C)C` (centres undefined), the “activation” value was -0.439%.
Same read-out and setting: next, `COc1ccc(/C=N/NC(=O)c2ccncc2)c(C(=O)O)c1OC`: 0.732%; `O=C1[O][Bi][O]c2ccccc21`: 0.952%; `CC(=NCc1ccccc1)c1ccccc1O`: 1.27%.
In the case of `C[C@H](NCCc1ccc(O)cc1)[C@H](O)c1ccc(O)cc1`, the “activation” value was 1.66%.
With `CCCC(CCC)C(=O)OC1C[C@H]2CC[C@@H](C1)[N+]2(C)C` (some centres undefined), the Potency result is “inactive”.
On to `NC(=O)[C@H]1O[C@@H](O)[C@H](O)[C@@H](O)[C@@H]1O`, for which the “activation” value is 0.111%.
Take `CCCCCCCCCCCCCC(=O)OCC(COP(=O)([O-])OCC[N+](C)(C)C)OC(=O)CCCCCCCCCCCCC` (centres undefined): the “activation” value is 0.081%.
Consider `CCN(CC)C(=O)c1cccnc1`, for which the “activation” value was 0.378%.
Same read-out and setting: under `CC(C)(COP(=O)(O)OP(=O)(O)OC[C@H]1O[C@@H](n2cnc3c(N)ncnc32)[C@H](O)[C@@H]1OP(=O)(O)O)C(O)C(=O)NCCC(=O)NCCS` (some centres undefined) stands 0.0683%; under `NC(=S)NS(=O)(=O)c1ccc(N)cc1`, 0.271%.
The same measure, in the same setting: under `c1ccc2cc3c4ccccc4c4ccccc4c3cc2c1` stands -0.144% [at 95.2 µM].
As to `C[S+](CC[C@H](N)C(=O)O)C[C@H]1O[C@@H](n2cnc3c(N)ncnc32)[C@H](O)[C@@H]1O` (some centres undefined), the Potency entry is “inactive”.
On to `CC(C)(C)C(=O)OCC(=O)[C@H]1CC[C@H]2[C@@H]3CCC4=CC(=O)CC[C@]4(C)[C@H]3CC[C@]12C`, for which the “activation” value was -0.127%.
The same measure, in the same setting: under `CC(=O)Nc1ccc(OC(C)=O)cc1` stands 1.18%.
The same measure, in the same setting: under `C=CC(N)CCC(=O)O` (centres undefined) stands 0.186%.
`Cc1c(N)nc([C@H](CC(N)=O)NC[C@H](N)C(N)=O)nc1C(=O)N[C@H](C(=O)N[C@H](C)[C@@H](O)[C@H](C)C(=O)N[C@H](C(=O)NCCc1nc(-c2nc(C(=O)NCCCCN=C(N)N)cs2)cs1)[C@@H](C)O)[C@@H](O[C@@H]1O[C@@H](CO)[C@@H](O)[C@H](O)[C@@H]1O[C@H]1O[C@H](CO)[C@@H](O)[C@H](OC(N)=O)[C@@H]1O)c1cnc[nH]1`: the Potency entry is “inactive”.
The same measure, in the same setting: under `CCOC(=O)COc1ccc2c(=O)cc(-c3ccccc3)oc2c1` stands “inactive”; under `NC(=O)CC[C@@H]1NC(=O)[C@H](Cc2ccccc2)NC(=O)[C@H](Cc2ccc(O)cc2)NC(=O)[C@@H](N)CSSC[C@@H](C(=O)N2CCC[C@H]2C(=O)N[C@@H](CCCN=C(N)N)C(=O)NCC(N)=O)NC(=O)[C@H](CC(N)=O)NC1=O`, “inactive”.
On the same count and under the same terms, next, `Cc1onc(-c2c(F)cccc2Cl)c1C(=O)N[C@@H]1C(=O)N2[C@@H]1SC(C)(C)[C@@H]2C(=O)O`: “inactive”.
